The experiment can be described thus: chemical genetic growth profiling, strain panel (AID 1159580).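 Note: tested at 20 µM; growth read once vehicle control cultures reached saturation at 30 °C; 1 = growth at the plate median or of vehicle wells; lower values mean less growth of the strain.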 To be noted: growth OD.
Setting [1] is: S. cerevisiae deletion strains, locus YDR150W, strain NUM1, stronger effect = lower value.
Where [2] appears, read: S. cerevisiae deletion strains, locus YGR229C, strain SMI1, stronger effect = lower value.
[3] abbreviates: S. cerevisiae deletion strains, locus YJR075W, strain HOC1, stronger effect = lower value.
[4] abbreviates: S. cerevisiae deletion strains, locus YMR263W, strain SAP30, stronger effect = lower value.
[5] abbreviates: S. cerevisiae deletion strains, locus YAL013W, strain DEP1, stronger effect = lower value.
Setting [6] is: S. cerevisiae deletion strains, locus YBR229C, strain ROT2, stronger effect = lower value.
Where [7] appears, read: S. cerevisiae deletion strains, locus YDL101C, strain DUN1, stronger effect = lower value.
The mark [8] stands for this setting: S. cerevisiae deletion strains, locus YEL061C, strain CIN8, stronger effect = lower value.
Setting [9] is: S. cerevisiae deletion strains, locus YGR078C, strain PAC10, stronger effect = lower value.
The mark [10] stands for this setting: S. cerevisiae deletion strains, locus YHR030C, strain SLT2, stronger effect = lower value.
Where [11] appears, read: S. cerevisiae deletion strains, locus YHR087W, strain rtc3, stronger effect = lower value.
[12] abbreviates: S. cerevisiae deletion strains, locus YJR043C, strain POL32, stronger effect = lower value.
The mark [13] stands for this setting: S. cerevisiae deletion strains, locus YLR039C, strain RIC1, stronger effect = lower value.
The mark [14] stands for this setting: S. cerevisiae deletion strains, locus YLR058C, strain SHM2 (second series), stronger effect = lower value.
The mark [15] stands for this setting: S. cerevisiae deletion strains, locus YLR085C, strain ARP6, stronger effect = lower value.
Where [16] appears, read: S. cerevisiae deletion strains, locus YLR262C, strain YPT6, stronger effect = lower value.
Where [17] appears, read: S. cerevisiae deletion strains, locus YML094W, strain GIM5, stronger effect = lower value.
Where [18] appears, read: S. cerevisiae deletion strains, locus YMR219W, strain ESC1, stronger effect = lower value.
Setting [19] is: S. cerevisiae deletion strains, locus YNL153C, strain GIM3, stronger effect = lower value.
Setting [20] is: S. cerevisiae deletion strains, locus YNL298W, strain CLA4 (second series), stronger effect = lower value.
Setting [21] is: S. cerevisiae deletion strains, locus YNL322C, strain KRE1, stronger effect = lower value.
[22] abbreviates: S. cerevisiae deletion strains, locus YNR030W, strain Alg12, stronger effect = lower value.
[23] abbreviates: S. cerevisiae deletion strains, locus YPL055C, strain LGE1, stronger effect = lower value.
[24] abbreviates: S. cerevisiae deletion strains, locus YPL241C, strain CIN2, stronger effect = lower value.
The mark [25] stands for this setting: S. cerevisiae deletion strains, locus YPR135W, strain CTF4, stronger effect = lower value.
Setting [26] is: S. cerevisiae strains, strain wild type, stronger effect = lower value.

The campaign covered roughly 5,500 compounds. About 2,000 (36%) were called active. Roughly 18% stayed inconclusive and do not appear here. Some of the results follow. Unmarked numbers belong to inactive results. Cut-off read from the data, not from the text of the source: active = normalized growth mostly below about 0.91 (no sharp cut-off); inconclusive = no clear call, values can overlap the other calls; inactive = mostly above about 0.92.

Turning to `C[N+](C)(C)CCO`, the normalized growth was 1.04 (S. cerevisiae deletion strains, locus YAL040C, strain CLN3, stronger effect = lower value); 1.02 (S. cerevisiae deletion strains, locus YCL061C, strain MRC1 (second series), stronger effect = lower value); 1.05 under setting [1]; 0.998 (S. cerevisiae deletion strains, locus YER002W, strain NOP16, stronger effect = lower value); 1.06 under setting [2]; 1.09 [resistant] (active) under setting [3]. The normalized growth under setting [4] was 1.01; the normalized growth (S. cerevisiae deletion strains, locus YNL175C, strain NOP13, stronger effect = lower value) is 1.02; the normalized growth (S. cerevisiae deletion strains, locus YNL197C, strain WHI3, stronger effect = lower value) was 0.996; the normalized growth (S. cerevisiae deletion strains, locus YNL224C, strain SQS1, stronger effect = lower value) is 1.01; the normalized growth (S. cerevisiae deletion strains, locus YOR083W, strain WHI5 (second series), stronger effect = lower value) is 1.08.
Regarding `O=C(Nc1ccc(Cl)c(Cl)c1)c1ccccc1`, the normalized growth runs as follows: under setting [5], 0.885 (active); under setting [6], 0.892 (active); under setting [7], 0.931; under setting [1], 0.889; under setting [8], 0.813 (active); under setting [9], 0.84 (active). Besides, the normalized growth was 0.579 (active) under setting [10]; 0.846 (active) under setting [11]; 0.906 (active) under setting [12]; 0.771 (active) under setting [3]; 0.271 (active) under setting [13]; 0.876 (active) under setting [14]. Further, the normalized growth by setting is: under setting [15], 0.504 (active); under setting [16], 0.318 (active); under setting [17], 0.797 (active); under setting [18], 0.895 (active); (S. cerevisiae deletion strains, locus YMR307W, strain GAS1, stronger effect = lower value) 0.453 (active); (S. cerevisiae deletion strains, locus YNL128W, strain TEP1, stronger effect = lower value) 0.933. Further, the normalized growth is 0.942 under setting [19]; 0.747 (active) under setting [20]; 0.8 (active) under setting [21]; 0.761 (active) under setting [22]; 0.754 (active) under setting [23]; 0.754 (active) under setting [24]. Besides, the normalized growth reads like this: under setting [25], 0.406 (active); under setting [26], 0.908 (active).
Turning to `O=P(O)(O)C(O)(Cc1cccnc1)P(=O)(O)O`, the normalized growth was 0.969 under setting [10]; 0.963 (S. cerevisiae deletion strains, locus YHR079C, strain IRE1, stronger effect = lower value); 0.969 (S. cerevisiae deletion strains, locus YJL095W, strain BCK1, stronger effect = lower value); 0.936 (S. cerevisiae deletion strains, locus YJR066W, strain TOR1, stronger effect = lower value); 0.919 (S. cerevisiae deletion strains, locus YLR113W, strain HOG1, stronger effect = lower value); 0.897 (S. cerevisiae deletion strains, locus YNL183C, strain NPR1, stronger effect = lower value). For the same molecule, the normalized growth was 0.966 (S. cerevisiae deletion strains, locus YOR231W, strain MKK1, stronger effect = lower value) and 0.933 (S. cerevisiae deletion strains, locus YPL256C, strain CLN2, stronger effect = lower value).
For `Cc1cccc(NC(=S)NCc2ccncc2)c1`, the normalized growth was 1 under setting [5]; 1 under setting [6]; 0.988 under setting [7]; 1 under setting [1]; 1.01 under setting [8]; 1.01 under setting [9]. For the same molecule, the normalized growth under setting [2] is 0.992; the normalized growth under setting [10] was 0.857; the normalized growth under setting [11] is 0.99; the normalized growth (S. cerevisiae deletion strains, locus YJL187C, strain SWE1, stronger effect = lower value) was 1.02; the normalized growth under setting [12] was 1; the normalized growth under setting [3] is 0.987. For the same molecule, the normalized growth under setting [13] is 1.01; the normalized growth under setting [14] is 1.01; the normalized growth under setting [15] was 0.88; the normalized growth under setting [16] was 1.01; the normalized growth under setting [17] is 0.974; the normalized growth under setting [18] is 1.01. The normalized growth runs as follows: under setting [4], 0.981; under setting [19], 0.993; under setting [20], 1.01; under setting [21], 1.01; under setting [22], 1.03; under setting [23], 1.03. For the same molecule, the normalized growth under setting [24] is 0.998, the normalized growth under setting [25] is 0.928 and the normalized growth under setting [26] was 0.997.

For the origin of these results see PubChem BioAssay AID1159580 (chemical genetic matrix, 2015).
